IEC-6 cytotox: cytotoxicity in IEC-6 intestinal epithelial cells, primary screen, cytotoxicity control for KLF5 inhibitor project, cell-based, luminescence; IEC-6 cytotoxicity, luminescence viability; inhibition, % at 5 µM; 290,000 tested, 0.78% active; in the data active = inhibition above about 22%;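 note: 0% = plate median of test compound wells and 100% = cytotoxic reference compound wells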
aSyn 5UTR inh: MLPCN primary screen, SNCA 5' untranslated region. alpha-synuclein 5'UTR reporter, inhibitor activity. inhibition, % (tested at 7.5 µM). 300,000 tested, 0.82% active. AID 1813, 2009; in the data active = inhibition above about 60%;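 note: H4 neuroglioblastoma cells stably carrying SNCA 5'UTR luciferase fusion; 0% = DMSO wells and 100% = positive control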
Ba/F3 V617F tox: reduced viability of JAK2V617F-dependent Ba/F3 cells, primary screen, JAK2V617F inhibitor project, cell-based, Ba/F3 EpoR-JAK2V617F, luminescence; inhibition, % at 5.6 µM; ATP luminescence; 220,000 tested, 1.1% active;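 active = inhibition above the campaign mean plus 3 SD over all tested compounds, cut at about 24% in these data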;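 note: cytokine-independent growth of Ba/F3 cells driven by EpoR plus mutant JAK2; 0% = DMSO-treated cells and 100% = JAK inhibitor I control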
APP transl inh: inhibitors of APP translation via 5'UTR reporter, primary screen, APP 5'UTR luciferase, SH-SY5Y cells; SH-SY5Y APP 5'UTR-luciferase reporter, luminescence; AID 1285, 2008; 190,000 tested, 0.82% active; inhibition, % at 2 µM;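 active = inhibition above a set limit, derived from the sample mean plus 3 SD, cut at about 45% in these data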
KLF5 inhibitor: KLF5 expression inhibitors, primary screen, DLD-1 cells, luminescence. DLD-1 KLF5 promoter-luciferase reporter. inhibition, % at 5 µM. 290,000 tested, 0.23% active. AID 1700, 2009;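 active = inhibition above a per-plate limit of that plate's mean compound inhibition plus 3 SD, cut at about 60% in these data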;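 note: 0% = DMSO wells and 100% = LY294002 at 200 µM; higher means less KLF5 promoter-driven luciferase light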
BaF3 parental: parental Ba/F3 cell viability inhibition, counter-screen for JAK2V617F inhibitor project, murine pro-B, CellTiter-Glo luminescence | CellTiter-Glo ATP luminescence | 220,000 tested, 1.1% active | inhibition, % at 5.6 µM;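 active = inhibition above a per-campaign cutoff, the mean inhibition of all tested compounds plus 3 SD, cut at about 27% in these data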;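 note: 0% = DMSO wells and 100% = JAK Inhibitor I control wells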
* hit, by the source's call; nt = not tested or not shown. In the library only some 2.2% were active in any assay of this set; here they are far more common.

SMILES	IEC-6 cytotox	aSyn 5UTR inh	Ba/F3 V617F tox	APP transl inh	KLF5 inhibitor	BaF3 parental
COc1ccccc1NS(=O)(=O)c1cccc(C(=O)N2CC(C)OC(C)C2)c1 (stereo not given)	nt	1.3	nt	nt	nt	nt
CCCCC(=O)Nc1cccc(C(=O)N/N=C/c2ccc(OC)cc2OC)c1	3.7	3.3	1.7	-3.4	-26.2	7.3
COc1ccc(COc2cc(-c3cccc(OC)c3)nc3ccc(NC(=O)C(C)C)cc23)cc1	12.4	-134.5	61.3*	14.4	22.6	70.2*
CCOc1ccc(N(C)S(=O)(=O)c2cc(-c3cc(C)no3)ccc2C(C)C)cc1	1.1	-12.6	nt	nt	-15.6	nt
COc1ccc(-c2cc(CCCC(=O)NCCc3cc(OC)ccc3OC)no2)cc1	1.2	7.1	2.5	1.8	7.3	5.8
O=C1OC(c2ccc(Cl)cc2)/C(=C(/O)c2ccccc2)C1=O (stereo not given)	-5.0	-66.5	-0.6	-16.6	0.7	0.2
CNc1ccccc1C(C)(C)c1cc(-c2cccc(OC)c2)no1	-0.7	15.6	47.9*	3.2	-18.5	56.4*
Cc1ccc(-c2nc3cc(NC(=O)C(C)C)ccc3o2)cc1C	4.8	61.2	-3.4	-160.5	-147.2	3.5
CC1(C)Cc2c(sc(NC(=O)COc3cccc4ccccc34)c2C#N)C(C)(C)N1	-0.9	71.9*	-6.0	nt	-2.5	-3.6
Cc1cc(C(=O)COc2cccnc2[N+](=O)[O-])c(C)n1-c1ccccc1F	-7.1	67.5*	-2.4	nt	-30.5	-4.5
COc1ccc(-c2nnc(NC(=O)c3ccc(S(=O)(=O)N4CCc5ccccc5C4)cc3)o2)cc1	-6.9	73.2*	5.5	3.5	-21.4	9.0
CC(/C=N/NC(=O)c1cc(-c2ccc(Cl)cc2)nc2ccccc12)=C\c1ccco1	9.8	85.3*	2.6	-1.9	-3.0	5.3
COc1ccc(C(=O)COC(=O)c2nn(C)cc2Cl)cc1	-1.1	-46.0	nt	nt	-18.3	nt
COc1ccc(Nc2nc(N)c([N+](=O)[O-])c(NC3CCCCC3)n2)cc1	-10.7	61.8*	nt	nt	-10.3	nt
Cc1cccc(-n2ncc3c(N4CCOCC4)ncnc32)c1	2.7	77.3*	8.0	-66.6	42.5	11.7
CCN(CC)c1ccc2cc(NC(=O)CCC(=O)O)c(=O)oc2c1	2.3	120.2*	-2.3	52.1*	41.2	0.4
CCOc1ccc(S(=O)(=O)n2ccnc2C)cc1	2.8	-4.7	nt	nt	-17.2	nt
O=S(=O)(Nc1nc2ccccc2nc1N1CCc2ccccc2C1)c1ccc(Br)cc1	8.2	nt	6.7	-64.3	-53.8	12.3
C=C(C)COc1ccc(-c2[nH]ncc2-c2ccc(Br)cc2)c(O)c1	4.9	91.4*	10.5	79.3*	22.8	4.0
CC(C)N(C(=O)CSc1nnc(Cc2csc(Nc3ccccc3)n2)o1)C(C)C	1.5	-6.8	1.7	5.3	9.7	9.0
CCN(CC)S(=O)(=O)c1ccc2c(c1)nc(-c1ccccn1)n2C	0.8	-73.2	nt	nt	-94.4	nt
Cc1sc2ncnc(N/N=C/c3ccccc3O)c2c1C	8.4	105.8*	-5.7	76.8*	16.9	2.2
Fc1ccc(-c2nnc3ccccn23)cc1	3.5	-11.6	1.2	-3.8	-8.4	80.7*
O=C(CCCN1C(=O)/C(=C/c2ccccc2Cl)SC1=S)NNC(=O)c1ccccc1Cl	-1.1	100.3*	-4.0	41.1	27.1	-0.4
CCOC(=O)Cn1nc(C)c([N+](=O)[O-])c1C	-6.5	-7.6	-2.0	-6.2	-45.8	8.1
COc1ccc(-n2ncc(Cl)c(Cl)c2=O)cc1	61.0*	-154.5	8.6	91.5*	-9.7	-9.3
CCCCCCCCCCCCCCCC[n+]1cccc(C(=O)N(CC)CC)c1	2.0	26.0	59.1*	12.5	-3.7	62.1*
Nc1ccc(Oc2ccccc2-c2ccccc2)cc1	nt	104.4*	nt	nt	nt	nt
Cc1ccc(C(=O)Nc2cccc(C(F)(F)F)c2)cc1NC(=O)c1ccno1	nt	94.9*	nt	nt	nt	nt
